Columns and labels:
Experiment in all cases: log2 ratio of Biotin-Ahx-Ub-VS probe labelling (fragment/DMSO); higher = less target engagement (more negative = stronger competition), active = hit call of the paper (q ≤ 0.05, log2 ratio ≤ -1)
Conditions in all cases: compound concentration: 200 uM; treatment time: 3 h
USP42 = biological target: T1, USP42 (UniProt Q9H9J4)
T1 sequence (whole entry): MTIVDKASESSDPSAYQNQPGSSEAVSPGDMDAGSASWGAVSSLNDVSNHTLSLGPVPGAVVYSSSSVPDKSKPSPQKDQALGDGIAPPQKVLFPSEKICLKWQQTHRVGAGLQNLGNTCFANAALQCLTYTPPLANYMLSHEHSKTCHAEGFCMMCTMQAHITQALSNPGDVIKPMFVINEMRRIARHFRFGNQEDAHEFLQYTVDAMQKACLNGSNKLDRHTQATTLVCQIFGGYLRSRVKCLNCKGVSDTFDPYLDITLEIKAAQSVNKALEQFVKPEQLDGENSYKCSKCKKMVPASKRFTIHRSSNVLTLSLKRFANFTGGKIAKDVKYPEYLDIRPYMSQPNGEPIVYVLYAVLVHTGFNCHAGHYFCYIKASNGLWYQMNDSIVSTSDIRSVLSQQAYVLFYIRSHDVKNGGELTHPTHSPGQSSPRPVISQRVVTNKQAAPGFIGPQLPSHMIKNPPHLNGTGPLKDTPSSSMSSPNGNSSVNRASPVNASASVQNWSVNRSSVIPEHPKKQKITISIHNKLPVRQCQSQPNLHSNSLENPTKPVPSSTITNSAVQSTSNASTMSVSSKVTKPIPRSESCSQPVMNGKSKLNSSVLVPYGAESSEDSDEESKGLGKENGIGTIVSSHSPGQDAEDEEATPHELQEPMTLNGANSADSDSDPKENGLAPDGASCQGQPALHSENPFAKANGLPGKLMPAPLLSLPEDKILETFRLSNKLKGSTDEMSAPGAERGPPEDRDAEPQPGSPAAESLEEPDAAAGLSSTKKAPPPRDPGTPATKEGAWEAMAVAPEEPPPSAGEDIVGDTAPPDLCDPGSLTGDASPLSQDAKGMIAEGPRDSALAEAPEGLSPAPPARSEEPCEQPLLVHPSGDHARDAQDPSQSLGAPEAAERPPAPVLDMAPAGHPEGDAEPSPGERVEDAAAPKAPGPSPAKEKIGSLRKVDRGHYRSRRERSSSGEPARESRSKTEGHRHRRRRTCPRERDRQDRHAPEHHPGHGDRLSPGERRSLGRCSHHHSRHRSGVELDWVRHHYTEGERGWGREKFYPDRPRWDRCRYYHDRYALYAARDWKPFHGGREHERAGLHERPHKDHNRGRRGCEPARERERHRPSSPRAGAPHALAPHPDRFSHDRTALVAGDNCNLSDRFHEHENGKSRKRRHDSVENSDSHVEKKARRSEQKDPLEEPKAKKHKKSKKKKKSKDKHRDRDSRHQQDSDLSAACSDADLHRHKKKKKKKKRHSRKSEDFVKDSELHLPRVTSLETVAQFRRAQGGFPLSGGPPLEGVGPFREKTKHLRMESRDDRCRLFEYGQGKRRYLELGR
How it was run: (§1)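 Each value is an average log2 ratio of fragment to vehicle, tested by unpaired t-test. The underlying Spectronaut label-free quantities were global-median-normalised, and only proteins with ≥2 unique peptides were included. Triplicate HEK293T lysate samples (495 µg) were exposed to fragment at 200 µM or vehicle for 3 h, then to Biotin-Ahx-Ub-VS at 0.5 µM final for 1 h, before NeutrAvidin enrichment of labelled DUBs, LysC and trypsin digestion, and diaPASEF LC-MS/MS.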

USP46 = USP46 (UniProt P62068)
USP46, sequence (P62068 whole entry): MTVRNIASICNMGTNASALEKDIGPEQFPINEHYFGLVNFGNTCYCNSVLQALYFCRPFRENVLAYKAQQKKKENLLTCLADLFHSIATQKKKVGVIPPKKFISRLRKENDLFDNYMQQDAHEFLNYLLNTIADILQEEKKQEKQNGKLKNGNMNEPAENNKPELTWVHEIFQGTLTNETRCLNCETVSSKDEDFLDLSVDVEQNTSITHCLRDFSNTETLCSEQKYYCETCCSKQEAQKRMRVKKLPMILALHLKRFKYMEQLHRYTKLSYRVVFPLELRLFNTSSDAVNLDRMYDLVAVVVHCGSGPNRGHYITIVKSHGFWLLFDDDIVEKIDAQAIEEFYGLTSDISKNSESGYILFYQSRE
How it was run: as §1

USP47 = biological target: T2, USP47 (UniProt Q96K76)
T2 sequence (whole entry): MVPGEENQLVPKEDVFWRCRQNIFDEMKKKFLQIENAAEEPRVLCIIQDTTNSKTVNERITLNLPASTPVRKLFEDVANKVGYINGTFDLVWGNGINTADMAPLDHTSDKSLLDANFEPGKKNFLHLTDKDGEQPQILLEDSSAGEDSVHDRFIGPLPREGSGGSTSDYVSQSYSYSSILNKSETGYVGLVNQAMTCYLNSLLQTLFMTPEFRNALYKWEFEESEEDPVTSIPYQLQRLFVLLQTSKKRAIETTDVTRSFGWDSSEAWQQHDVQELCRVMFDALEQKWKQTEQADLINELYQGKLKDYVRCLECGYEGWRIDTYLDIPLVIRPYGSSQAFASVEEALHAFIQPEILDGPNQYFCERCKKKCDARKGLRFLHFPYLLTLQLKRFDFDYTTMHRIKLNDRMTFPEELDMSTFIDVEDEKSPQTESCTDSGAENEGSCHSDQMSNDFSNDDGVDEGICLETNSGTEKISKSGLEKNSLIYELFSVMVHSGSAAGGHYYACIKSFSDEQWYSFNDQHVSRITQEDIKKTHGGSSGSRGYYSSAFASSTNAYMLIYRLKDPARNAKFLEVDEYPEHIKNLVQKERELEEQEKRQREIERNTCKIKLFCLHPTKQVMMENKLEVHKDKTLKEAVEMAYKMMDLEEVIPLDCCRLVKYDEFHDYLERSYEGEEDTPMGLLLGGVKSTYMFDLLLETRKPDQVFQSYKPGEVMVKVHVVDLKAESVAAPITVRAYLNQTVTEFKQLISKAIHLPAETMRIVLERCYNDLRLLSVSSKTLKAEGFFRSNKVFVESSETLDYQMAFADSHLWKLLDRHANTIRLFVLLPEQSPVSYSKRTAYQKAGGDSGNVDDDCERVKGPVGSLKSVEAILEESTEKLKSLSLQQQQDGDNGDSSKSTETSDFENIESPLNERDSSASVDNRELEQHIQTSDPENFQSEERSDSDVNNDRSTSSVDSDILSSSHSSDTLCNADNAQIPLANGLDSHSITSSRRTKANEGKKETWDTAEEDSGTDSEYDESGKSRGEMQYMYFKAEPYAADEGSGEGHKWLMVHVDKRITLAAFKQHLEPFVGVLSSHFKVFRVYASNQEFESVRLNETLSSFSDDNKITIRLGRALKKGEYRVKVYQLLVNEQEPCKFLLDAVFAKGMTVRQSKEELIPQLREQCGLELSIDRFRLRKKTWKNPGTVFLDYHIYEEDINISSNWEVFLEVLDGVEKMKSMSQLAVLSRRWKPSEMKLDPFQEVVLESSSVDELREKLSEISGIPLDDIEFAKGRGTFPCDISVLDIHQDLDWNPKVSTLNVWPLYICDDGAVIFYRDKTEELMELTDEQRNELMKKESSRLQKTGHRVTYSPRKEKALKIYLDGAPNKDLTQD
How it was run: as §1

USP48 = biological target: T3, USP48 (UniProt Q86UV5)
T3 sequence (whole entry): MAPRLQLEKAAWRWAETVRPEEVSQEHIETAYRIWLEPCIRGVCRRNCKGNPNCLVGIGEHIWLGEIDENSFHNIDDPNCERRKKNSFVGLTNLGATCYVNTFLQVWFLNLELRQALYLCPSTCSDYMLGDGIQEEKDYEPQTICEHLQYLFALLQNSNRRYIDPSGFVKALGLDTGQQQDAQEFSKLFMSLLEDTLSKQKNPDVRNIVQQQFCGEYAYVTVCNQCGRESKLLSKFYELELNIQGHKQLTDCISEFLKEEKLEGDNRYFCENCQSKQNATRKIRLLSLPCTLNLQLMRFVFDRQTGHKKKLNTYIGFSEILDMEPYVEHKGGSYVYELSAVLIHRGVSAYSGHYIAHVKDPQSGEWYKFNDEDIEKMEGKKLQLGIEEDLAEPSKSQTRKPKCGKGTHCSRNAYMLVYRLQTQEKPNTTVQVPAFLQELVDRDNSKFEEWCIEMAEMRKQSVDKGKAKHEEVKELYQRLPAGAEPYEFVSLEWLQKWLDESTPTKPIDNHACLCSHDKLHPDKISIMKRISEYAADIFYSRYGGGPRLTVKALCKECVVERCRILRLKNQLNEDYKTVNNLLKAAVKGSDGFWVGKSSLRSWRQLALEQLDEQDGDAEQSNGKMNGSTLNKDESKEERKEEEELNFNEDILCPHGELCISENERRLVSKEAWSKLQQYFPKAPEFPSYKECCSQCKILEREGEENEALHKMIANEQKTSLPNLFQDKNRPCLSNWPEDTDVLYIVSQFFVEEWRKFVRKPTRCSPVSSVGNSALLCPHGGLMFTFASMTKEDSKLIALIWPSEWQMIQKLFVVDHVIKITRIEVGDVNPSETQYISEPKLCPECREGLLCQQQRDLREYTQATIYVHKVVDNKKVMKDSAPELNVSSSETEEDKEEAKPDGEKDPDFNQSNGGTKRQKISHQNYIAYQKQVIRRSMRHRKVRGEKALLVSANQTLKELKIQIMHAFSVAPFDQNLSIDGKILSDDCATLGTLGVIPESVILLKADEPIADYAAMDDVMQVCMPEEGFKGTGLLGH
How it was run: as §1

USP5 = biological target: T4, USP5 (UniProt P45974)
T4 sequence (whole entry): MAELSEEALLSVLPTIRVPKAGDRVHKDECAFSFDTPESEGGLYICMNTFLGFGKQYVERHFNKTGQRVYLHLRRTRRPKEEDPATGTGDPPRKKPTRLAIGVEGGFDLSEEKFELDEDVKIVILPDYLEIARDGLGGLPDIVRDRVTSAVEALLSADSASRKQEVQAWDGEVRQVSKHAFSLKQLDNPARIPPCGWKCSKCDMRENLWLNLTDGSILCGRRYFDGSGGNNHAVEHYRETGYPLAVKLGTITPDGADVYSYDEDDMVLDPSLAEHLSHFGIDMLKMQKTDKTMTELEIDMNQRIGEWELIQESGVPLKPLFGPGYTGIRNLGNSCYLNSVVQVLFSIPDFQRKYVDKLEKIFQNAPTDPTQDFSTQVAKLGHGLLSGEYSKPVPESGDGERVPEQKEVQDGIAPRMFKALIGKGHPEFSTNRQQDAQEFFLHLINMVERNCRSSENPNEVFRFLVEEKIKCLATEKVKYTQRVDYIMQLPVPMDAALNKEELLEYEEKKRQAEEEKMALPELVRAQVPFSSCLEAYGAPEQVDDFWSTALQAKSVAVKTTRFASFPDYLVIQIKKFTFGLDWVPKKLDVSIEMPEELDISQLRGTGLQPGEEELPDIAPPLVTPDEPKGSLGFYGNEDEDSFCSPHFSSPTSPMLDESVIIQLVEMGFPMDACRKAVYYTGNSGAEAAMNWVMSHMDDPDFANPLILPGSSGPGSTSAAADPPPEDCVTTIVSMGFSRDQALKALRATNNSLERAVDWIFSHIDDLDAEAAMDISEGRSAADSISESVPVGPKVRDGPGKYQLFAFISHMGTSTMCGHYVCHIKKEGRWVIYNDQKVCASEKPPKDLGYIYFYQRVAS
How it was run: as §1

USP54 = USP54 (UniProt Q70EL1)
How it was run: as §1

USP7 = USP7 (UniProt Q93009)
USP7, sequence (Q93009 whole entry, looked up): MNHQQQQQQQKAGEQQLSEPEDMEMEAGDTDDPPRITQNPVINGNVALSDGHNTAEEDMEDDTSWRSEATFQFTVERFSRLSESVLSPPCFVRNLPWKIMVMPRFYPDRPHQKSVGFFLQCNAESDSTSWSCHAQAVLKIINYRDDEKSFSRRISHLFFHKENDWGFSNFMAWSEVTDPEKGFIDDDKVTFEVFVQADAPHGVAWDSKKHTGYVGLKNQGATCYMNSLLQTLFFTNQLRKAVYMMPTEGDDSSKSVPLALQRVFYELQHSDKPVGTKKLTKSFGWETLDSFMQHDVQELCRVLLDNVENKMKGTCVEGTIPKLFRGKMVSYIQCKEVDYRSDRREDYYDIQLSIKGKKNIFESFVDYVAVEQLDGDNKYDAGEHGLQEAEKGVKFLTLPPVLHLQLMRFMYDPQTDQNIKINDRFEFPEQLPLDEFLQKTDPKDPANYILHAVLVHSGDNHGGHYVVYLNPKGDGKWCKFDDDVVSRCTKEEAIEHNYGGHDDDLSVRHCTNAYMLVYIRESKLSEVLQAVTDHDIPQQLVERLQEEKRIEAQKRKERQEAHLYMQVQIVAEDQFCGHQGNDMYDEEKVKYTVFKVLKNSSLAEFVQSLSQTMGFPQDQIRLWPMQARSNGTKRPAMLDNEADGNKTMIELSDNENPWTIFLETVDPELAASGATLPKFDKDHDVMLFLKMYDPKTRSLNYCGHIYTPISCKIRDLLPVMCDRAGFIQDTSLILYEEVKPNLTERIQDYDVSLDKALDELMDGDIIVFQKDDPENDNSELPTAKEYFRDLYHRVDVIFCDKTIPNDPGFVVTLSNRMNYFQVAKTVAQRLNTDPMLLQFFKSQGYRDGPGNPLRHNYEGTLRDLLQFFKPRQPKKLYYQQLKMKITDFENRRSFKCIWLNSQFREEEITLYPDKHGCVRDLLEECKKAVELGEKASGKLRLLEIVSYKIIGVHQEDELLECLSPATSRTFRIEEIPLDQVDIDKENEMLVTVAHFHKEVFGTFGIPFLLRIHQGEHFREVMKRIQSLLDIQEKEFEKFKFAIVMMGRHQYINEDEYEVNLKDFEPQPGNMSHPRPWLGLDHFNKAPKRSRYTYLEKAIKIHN
How it was run: as §1

USP8 = biological target: T5, USP8 (UniProt P40818)
T5 sequence (whole entry): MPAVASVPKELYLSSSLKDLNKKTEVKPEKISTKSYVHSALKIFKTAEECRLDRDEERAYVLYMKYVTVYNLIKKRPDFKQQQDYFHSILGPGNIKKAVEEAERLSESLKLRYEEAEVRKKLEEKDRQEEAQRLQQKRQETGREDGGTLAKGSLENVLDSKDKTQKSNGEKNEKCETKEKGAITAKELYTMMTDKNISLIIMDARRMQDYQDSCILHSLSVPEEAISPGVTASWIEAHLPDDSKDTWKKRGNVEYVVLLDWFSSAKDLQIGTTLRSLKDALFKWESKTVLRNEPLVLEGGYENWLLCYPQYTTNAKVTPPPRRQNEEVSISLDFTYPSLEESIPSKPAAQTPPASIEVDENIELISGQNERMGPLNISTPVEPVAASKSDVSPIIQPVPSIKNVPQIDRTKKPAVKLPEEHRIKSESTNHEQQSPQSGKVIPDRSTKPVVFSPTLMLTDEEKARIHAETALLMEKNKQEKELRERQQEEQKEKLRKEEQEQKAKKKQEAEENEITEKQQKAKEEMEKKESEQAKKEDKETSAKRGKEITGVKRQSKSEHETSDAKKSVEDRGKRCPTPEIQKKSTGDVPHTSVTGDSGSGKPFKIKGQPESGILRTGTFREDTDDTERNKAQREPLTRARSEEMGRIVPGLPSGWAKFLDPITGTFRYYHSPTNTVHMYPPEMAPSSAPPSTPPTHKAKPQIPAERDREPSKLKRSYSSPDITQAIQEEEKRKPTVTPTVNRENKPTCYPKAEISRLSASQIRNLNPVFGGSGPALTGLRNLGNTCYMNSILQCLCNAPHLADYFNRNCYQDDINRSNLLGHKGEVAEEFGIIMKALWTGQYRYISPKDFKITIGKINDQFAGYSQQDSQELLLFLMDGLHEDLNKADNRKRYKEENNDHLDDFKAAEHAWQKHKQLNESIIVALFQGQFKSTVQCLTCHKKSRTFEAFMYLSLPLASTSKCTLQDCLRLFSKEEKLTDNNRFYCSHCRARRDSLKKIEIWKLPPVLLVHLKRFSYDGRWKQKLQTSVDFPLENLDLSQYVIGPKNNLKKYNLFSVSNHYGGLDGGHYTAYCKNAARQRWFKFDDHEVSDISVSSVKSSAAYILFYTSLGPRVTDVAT
How it was run: as §1

USP9X = USP9X (UniProt Q93008)
USP9X, sequence (Q93008 whole entry): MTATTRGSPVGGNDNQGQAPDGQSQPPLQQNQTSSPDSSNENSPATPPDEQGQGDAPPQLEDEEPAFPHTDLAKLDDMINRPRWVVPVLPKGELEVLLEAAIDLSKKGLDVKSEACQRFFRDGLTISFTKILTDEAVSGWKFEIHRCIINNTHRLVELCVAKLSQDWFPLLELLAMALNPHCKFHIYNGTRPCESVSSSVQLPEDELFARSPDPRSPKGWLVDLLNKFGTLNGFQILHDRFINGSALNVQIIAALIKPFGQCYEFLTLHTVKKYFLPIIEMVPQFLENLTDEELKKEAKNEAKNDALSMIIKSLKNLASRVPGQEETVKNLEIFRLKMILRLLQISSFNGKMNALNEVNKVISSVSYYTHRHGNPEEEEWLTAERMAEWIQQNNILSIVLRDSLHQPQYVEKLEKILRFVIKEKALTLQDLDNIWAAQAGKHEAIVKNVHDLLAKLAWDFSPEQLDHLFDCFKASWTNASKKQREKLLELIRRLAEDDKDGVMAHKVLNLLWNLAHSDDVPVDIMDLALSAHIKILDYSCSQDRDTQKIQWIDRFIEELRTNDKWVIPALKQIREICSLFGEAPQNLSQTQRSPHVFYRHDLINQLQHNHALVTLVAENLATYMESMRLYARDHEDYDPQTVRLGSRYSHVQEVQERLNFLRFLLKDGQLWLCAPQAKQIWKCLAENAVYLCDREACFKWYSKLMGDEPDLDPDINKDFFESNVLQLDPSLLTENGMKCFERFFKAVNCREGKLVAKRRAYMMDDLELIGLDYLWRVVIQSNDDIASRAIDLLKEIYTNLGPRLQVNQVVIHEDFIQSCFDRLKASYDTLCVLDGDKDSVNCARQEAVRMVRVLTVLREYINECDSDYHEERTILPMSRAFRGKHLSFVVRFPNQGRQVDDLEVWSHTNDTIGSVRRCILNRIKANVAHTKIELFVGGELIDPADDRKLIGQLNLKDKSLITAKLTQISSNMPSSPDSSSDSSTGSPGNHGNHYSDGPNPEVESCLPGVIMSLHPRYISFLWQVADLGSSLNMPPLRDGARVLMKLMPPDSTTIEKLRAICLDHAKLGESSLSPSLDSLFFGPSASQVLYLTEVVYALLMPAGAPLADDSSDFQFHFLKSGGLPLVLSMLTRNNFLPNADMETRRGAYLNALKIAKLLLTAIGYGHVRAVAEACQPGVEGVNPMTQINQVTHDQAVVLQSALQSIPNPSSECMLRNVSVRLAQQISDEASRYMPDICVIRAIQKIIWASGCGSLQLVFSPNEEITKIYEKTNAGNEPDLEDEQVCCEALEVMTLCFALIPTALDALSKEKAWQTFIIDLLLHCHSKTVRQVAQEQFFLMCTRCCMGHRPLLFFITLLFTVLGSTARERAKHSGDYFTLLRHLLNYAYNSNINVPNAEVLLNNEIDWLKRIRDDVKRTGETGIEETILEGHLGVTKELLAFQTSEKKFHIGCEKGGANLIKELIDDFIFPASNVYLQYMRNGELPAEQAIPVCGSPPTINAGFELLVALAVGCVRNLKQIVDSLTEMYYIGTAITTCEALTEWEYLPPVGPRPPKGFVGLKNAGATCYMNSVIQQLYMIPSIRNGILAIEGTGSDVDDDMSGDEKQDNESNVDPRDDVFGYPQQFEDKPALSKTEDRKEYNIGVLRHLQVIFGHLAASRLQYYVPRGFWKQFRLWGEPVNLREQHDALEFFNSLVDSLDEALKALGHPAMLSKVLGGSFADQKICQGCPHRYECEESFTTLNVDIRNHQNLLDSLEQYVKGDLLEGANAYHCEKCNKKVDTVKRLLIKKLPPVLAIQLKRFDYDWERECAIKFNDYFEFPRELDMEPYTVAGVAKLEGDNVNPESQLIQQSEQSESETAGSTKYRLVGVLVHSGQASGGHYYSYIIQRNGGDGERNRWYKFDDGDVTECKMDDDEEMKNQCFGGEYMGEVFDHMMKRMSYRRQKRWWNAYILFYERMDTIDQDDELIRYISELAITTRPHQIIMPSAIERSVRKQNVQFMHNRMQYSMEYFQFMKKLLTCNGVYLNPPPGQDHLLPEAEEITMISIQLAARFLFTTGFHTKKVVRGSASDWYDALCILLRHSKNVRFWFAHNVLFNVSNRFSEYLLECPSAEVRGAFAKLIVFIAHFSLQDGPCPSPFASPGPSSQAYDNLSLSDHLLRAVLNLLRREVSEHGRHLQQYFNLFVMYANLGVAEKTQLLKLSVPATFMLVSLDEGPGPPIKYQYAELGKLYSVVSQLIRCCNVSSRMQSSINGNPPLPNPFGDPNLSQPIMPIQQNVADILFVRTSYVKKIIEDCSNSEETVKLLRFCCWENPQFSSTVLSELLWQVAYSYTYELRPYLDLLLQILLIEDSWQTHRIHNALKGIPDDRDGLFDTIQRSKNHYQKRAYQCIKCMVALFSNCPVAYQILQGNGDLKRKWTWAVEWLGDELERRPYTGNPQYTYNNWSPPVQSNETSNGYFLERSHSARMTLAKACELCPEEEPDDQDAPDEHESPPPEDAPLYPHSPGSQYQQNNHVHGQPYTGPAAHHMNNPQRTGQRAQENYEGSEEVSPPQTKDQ
How it was run: as §1

UniProt O00487 = biological target: UniProt O00487
UniProt O00487, sequence (O00487 whole entry): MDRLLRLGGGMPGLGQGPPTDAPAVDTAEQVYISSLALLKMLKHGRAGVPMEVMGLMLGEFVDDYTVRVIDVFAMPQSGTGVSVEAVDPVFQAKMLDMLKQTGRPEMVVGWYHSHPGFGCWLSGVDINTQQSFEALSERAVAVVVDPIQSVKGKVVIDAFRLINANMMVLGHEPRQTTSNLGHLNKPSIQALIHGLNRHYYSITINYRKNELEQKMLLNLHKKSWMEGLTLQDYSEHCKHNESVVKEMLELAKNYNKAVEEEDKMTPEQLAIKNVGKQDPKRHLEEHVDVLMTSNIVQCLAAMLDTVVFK
How it was run: as §1

Measured: log2 ratio of Biotin-Ahx-Ub-VS probe labelling

O=C(CCl)Nc1cc(Cl)ccc1C(=O)O
inactive: USP42 -0.11 | USP46 0.0628 | USP47 0.0765 | USP48 0.232 | USP5 0.436 | USP54 0.0975 | USP7 0.19 | USP8 -0.256 | USP9X -0.165 | UniProt O00487 -0.0135
